From PubChem BioAssay
The source made the active and inactive calls.

Tests used:
[1] = small-molecule microarray binders of probe aLefty2, primary screen, biochemical, biotinylated probe, 635/667 nm fluorescence (AID 1094); details: higher = more signal;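 note: score merges spot fluorescence near 667 nm with spot signal-to-noise ratio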
[2] = system: Noggin (protein binding on small-molecule microarray); experiment: Noggin binders on small-molecule microarray, primary screen, biochemical, 635/667 nm fluorescence (AID 1095); details: 635 nm fluorescence, higher = more signal;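 note: score merges 667 nm feature fluorescence with signal to noise over triplicate slides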
[3] = target: Neurogenic locus notch homolog protein 3 (Homo sapiens) (UniProt Q9UM47); experiment: NOTCH3 binders on small-molecule microarray, primary screen, biochemical, 635/667 nm fluorescence (AID 1096); details: NOTCH3 binding, 635 nm fluorescence, higher = more signal
Sequence of Neurogenic locus notch homolog protein 3 (Homo sapiens) (Q9UM47 whole entry, looked up): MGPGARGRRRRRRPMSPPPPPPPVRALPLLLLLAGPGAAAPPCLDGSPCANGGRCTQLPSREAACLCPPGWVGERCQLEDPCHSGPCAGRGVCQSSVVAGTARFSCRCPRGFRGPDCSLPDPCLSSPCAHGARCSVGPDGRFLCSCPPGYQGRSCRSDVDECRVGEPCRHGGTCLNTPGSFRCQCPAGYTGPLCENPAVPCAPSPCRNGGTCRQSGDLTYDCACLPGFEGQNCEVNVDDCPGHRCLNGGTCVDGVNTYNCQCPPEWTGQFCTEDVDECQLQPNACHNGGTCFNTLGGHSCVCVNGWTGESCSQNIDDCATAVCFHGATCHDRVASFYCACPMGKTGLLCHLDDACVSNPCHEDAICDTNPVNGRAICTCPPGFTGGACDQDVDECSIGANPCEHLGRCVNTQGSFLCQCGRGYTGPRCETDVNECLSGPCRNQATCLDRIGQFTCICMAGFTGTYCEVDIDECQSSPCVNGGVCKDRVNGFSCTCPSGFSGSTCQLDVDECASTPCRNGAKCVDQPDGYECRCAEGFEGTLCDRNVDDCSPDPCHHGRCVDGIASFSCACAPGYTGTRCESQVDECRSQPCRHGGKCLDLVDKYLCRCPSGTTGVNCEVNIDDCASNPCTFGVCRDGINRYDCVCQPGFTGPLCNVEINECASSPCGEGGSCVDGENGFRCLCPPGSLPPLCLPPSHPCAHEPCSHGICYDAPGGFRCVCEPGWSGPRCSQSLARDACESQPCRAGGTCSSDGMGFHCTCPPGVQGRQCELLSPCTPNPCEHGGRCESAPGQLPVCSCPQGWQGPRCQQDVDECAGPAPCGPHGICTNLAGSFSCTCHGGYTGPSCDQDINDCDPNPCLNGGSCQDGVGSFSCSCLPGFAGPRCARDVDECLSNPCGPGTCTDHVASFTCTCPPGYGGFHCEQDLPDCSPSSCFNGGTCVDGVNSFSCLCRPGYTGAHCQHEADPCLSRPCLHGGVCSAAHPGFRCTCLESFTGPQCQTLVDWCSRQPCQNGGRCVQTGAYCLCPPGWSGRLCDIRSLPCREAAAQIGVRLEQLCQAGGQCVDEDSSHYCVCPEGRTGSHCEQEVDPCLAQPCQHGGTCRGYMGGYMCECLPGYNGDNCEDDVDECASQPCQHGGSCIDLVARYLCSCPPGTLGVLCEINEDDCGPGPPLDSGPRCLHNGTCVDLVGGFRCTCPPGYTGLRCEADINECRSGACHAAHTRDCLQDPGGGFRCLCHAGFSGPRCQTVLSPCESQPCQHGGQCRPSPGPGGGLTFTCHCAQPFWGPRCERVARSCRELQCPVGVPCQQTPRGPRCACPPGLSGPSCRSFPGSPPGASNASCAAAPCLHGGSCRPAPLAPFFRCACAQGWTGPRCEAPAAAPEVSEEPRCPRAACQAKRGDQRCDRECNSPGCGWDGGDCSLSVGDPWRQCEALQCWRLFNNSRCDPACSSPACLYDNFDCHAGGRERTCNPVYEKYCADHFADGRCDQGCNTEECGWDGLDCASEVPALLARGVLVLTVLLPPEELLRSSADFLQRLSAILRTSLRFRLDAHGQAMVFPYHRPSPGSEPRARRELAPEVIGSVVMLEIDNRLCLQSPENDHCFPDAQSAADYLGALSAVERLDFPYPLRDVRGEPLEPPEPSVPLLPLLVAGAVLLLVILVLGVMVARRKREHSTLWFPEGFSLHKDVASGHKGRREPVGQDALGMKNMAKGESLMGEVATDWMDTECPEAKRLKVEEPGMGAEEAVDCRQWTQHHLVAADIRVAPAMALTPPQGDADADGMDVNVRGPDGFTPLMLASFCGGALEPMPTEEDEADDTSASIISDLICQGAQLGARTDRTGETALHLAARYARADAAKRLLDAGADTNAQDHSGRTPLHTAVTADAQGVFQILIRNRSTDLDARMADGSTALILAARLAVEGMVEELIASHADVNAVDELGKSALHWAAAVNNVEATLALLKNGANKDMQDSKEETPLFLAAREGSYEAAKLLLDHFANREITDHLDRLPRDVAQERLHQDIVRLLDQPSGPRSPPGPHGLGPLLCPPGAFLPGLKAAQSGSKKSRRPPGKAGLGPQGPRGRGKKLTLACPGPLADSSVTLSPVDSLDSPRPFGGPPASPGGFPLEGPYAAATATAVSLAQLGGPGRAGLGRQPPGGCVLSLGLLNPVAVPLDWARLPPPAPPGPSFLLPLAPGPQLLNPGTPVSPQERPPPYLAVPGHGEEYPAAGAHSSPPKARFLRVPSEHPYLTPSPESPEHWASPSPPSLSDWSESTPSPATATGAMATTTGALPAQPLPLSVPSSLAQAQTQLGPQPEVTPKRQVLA

[4] = small-molecule microarray binders of probe aEGFR, primary screen, biochemical, biotinylated probe, 635/667 nm fluorescence (AID 1097); details: higher = more signal;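 note: probe is a biotinylated anti-EGFR antibody binding compounds printed on slides; score combines fluorescence near 667 nm and signal to noise of each spot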
[5] = system: Plasmodium falciparum Sir2 (PF13_0152, Sir2A); experiment: pfSir2 binders on small-molecule microarrays, primary screen, biochemical, small-molecule microarray, 635 nm fluorescence (AID 1098); details: small-molecule microarray binding, fluorescence 635 nm; higher = more signal;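 note: score merges spot fluorescence intensity with its signal-to-noise ratio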
[6] = small-molecule microarray binders of probe aDKK1, primary screen, biochemical, biotinylated probe, 635/667 nm fluorescence (AID 1099); details: higher = more signal;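 note: score merges 667nm spot fluorescence with signal to noise across triplicate slides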
[7] = small-molecule microarray binders of probe aCHRDL2, primary screen, biochemical, biotinylated probe, 635/667 nm fluorescence (AID 1100); details: higher = more signal
[8] = splicing luciferase reporter signal modulators, primary screen, spliceosome inhibition project, cell-based, HEK293, splice +/- reporter (AID 1101); details: luminescence, 24 h, higher = more signal, called active from +8 up or from −8 down;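 note: HEK293 cells carrying a splicing-competent luciferase reporter gene; test concentration not given here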
[9] = target: Fibroblast growth factor 10 (Homo sapiens) (UniProt O15520); experiment: FGF10 binders on small-molecule microarrays, primary screen, biochemical, small-molecule microarray, 635 nm fluorescence (AID 1102); details: FGF10 binding, fluorescence 635 nm, higher = more signal
Sequence of Fibroblast growth factor 10 (Homo sapiens) (O15520 whole entry, looked up): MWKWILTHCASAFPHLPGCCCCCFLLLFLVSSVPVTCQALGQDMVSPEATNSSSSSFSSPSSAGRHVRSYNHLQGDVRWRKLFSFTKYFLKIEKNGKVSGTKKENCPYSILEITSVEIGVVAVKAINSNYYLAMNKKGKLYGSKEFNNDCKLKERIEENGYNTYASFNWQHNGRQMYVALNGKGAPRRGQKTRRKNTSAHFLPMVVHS

[10] = system: glycogen synthase kinase-3 (GSK3A per assay name; protocol says GSK3B); experiment: GSK3 binders on small-molecule microarrays, primary screen, biochemical, small-molecule microarray, 635 nm fluorescence, GSK3A (AID 1103); details: small-molecule microarray binding, fluorescence 635 nm; higher = more signal; note: the record names both GSK3A and GSK3B
[11] = target: Epidermal growth factor receptor (Homo sapiens) (UniProt P00533); experiment: EGFR binders on small-molecule microarrays, primary screen, biochemical, small-molecule microarray, 635 nm fluorescence (AID 1104); details: EGFR binding, higher = more signal;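 note: score merges 667 nm emission intensity with spot signal to noise over triplicate slides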
Sequence of Epidermal growth factor receptor (Homo sapiens) (P00533 whole entry, looked up): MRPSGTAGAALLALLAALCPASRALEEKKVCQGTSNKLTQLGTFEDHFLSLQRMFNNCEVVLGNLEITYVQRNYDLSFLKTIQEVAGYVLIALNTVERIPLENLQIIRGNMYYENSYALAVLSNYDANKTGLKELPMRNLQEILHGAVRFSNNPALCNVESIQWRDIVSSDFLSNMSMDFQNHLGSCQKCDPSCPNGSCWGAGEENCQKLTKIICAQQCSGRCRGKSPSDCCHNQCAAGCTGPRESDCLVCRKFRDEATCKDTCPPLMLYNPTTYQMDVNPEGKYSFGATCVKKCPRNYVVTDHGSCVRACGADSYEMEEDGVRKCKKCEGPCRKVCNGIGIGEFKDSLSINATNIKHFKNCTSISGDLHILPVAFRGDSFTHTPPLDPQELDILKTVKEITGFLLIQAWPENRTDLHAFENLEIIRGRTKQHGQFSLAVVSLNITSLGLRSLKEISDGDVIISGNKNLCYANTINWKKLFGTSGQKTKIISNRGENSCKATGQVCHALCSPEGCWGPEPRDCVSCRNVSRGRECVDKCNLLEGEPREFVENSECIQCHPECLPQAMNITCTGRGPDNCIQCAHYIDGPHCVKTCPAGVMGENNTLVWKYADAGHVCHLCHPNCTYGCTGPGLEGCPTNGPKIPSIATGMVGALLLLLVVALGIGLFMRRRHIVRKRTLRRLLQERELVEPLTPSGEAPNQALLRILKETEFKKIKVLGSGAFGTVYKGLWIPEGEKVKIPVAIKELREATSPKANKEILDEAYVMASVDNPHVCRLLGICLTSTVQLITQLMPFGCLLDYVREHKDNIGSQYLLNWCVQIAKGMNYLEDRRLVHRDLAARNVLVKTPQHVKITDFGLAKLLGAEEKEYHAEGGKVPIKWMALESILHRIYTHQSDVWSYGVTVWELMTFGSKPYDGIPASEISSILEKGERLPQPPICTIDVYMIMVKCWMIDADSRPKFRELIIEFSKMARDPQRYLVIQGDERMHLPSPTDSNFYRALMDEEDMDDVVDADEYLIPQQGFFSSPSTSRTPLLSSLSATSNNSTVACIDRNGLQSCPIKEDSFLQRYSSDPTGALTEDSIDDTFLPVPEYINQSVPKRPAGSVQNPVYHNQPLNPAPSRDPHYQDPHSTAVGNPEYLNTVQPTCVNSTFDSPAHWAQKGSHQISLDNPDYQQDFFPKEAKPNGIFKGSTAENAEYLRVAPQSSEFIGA

[12] = target: Follistatin-related protein 3 (Homo sapiens) (UniProt O95633); experiment: FSTL3 binders on small-molecule microarrays, primary screen, biochemical, small-molecule microarray, 635 nm fluorescence (AID 1105); details: FSTL3 binding, higher = more signal;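 note: score merges emission near 667 nm and signal to noise per printed spot across three slides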
Sequence of Follistatin-related protein 3 (Homo sapiens) (O95633 whole entry, looked up): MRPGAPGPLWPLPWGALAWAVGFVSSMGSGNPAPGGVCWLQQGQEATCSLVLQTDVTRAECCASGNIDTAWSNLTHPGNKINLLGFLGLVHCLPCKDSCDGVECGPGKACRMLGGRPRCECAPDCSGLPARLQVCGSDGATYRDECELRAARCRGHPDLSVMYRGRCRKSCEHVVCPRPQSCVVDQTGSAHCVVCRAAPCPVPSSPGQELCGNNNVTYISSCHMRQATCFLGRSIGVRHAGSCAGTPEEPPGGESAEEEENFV

[13] = target: Dickkopf-related protein 1 (Homo sapiens) (UniProt O94907); experiment: DKK1 binders on small-molecule microarrays, primary screen, biochemical, small-molecule microarray, 635 nm fluorescence scan (AID 1106); details: DKK1 binding, higher = more signal;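 note: score merges emission near 667 nm with signal to noise over three replicate slides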
Sequence of Dickkopf-related protein 1 (Homo sapiens) (O94907 whole entry, looked up): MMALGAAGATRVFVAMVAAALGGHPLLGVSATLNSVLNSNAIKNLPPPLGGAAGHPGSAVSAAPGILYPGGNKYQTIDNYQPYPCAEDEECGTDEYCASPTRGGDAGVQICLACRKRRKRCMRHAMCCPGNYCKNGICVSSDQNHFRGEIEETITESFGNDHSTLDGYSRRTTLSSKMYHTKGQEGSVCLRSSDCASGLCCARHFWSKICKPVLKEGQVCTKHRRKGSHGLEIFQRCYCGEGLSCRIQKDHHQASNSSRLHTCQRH

[14] = system: Inhibin beta A chain (activin A); experiment: INHBA (activin A) binders on microarrays, primary screen, biochemical, small-molecule microarray, 635 nm fluorescence scan (AID 1107); details: small-molecule microarray binding, higher = more signal;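 note: mouse activin A protein probed at 4.33 µg/mL on printed slides; score merges bound-protein fluorescence near 667 nm with spot signal-to-noise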
[15] = system: Human papillomavirus type 1a protein E7 (residues 44-93); experiment: HPV1a E7 fragment binders on microarrays, primary screen, biochemical, small-molecule microarray, residues 44-93, 635 nm fluorescence (AID 1108); details: small-molecule microarray binding, fluorescence 635 nm; higher = more signal;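 note: E7 fragment applied at 1 µg/mL in TBST for 1 h at 4 C; score combines spot fluorescence with its signal to noise ratio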
[16] = modulators of HCV replicon luciferase signal, primary screen, HCV replication inhibitor project, Huh7 cells, luciferase reporter (AID 1109); details: 48 h, higher = more signal;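 note: huh7 hepatoma cells harbouring a luciferase neomycin HCV replicon reporter; luciferase luminescence as measure of HCV replicon replication; test concentration not given here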
[17] = target: Left-right determination factor 2 (Homo sapiens) (UniProt O00292); experiment: LEFTY2 binders on small-molecule microarrays, primary screen, biochemical, small-molecule microarray, 635 nm fluorescence scan (AID 1110); details: LEFTY2 binding, higher = more signal
Sequence of Left-right determination factor 2 (Homo sapiens) (O00292 whole entry, looked up): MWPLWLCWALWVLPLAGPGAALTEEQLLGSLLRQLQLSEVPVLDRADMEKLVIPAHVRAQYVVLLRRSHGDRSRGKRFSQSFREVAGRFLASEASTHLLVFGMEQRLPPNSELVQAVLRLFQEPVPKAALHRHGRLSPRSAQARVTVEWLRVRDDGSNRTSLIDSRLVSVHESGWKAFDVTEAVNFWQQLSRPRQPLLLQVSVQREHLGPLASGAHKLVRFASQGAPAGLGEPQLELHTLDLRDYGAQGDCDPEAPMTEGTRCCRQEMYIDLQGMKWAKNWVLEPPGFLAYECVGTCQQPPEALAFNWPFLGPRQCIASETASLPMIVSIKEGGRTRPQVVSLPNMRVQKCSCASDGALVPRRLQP

[18] = target: Calmodulin-1 (Homo sapiens) (UniProt P0DP23); experiment: CALM1 binders on microarrays, EGTA buffer, profiling panel, biochemical, small-molecule microarray, Cy5-labelled CALM1 (AID 1111); details: Cy5-CALM1 binding fluorescence, higher = more signal;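 note: labelled calmodulin applied in Tris saline Tween buffer holding calcium plus EGTA and DTT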
[19] = target: Calmodulin-1 (Homo sapiens) (UniProt P0DP23); experiment: calcium-bound CALM1 binders on microarrays, profiling panel, artefact control for SMM control-protein annotation, biochemical, small-molecule microarray, Cy5-labelled CALM1, plus calcium (AID 1112); details: Cy5-CALM1 binding fluorescence, higher = more signal;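 note: score merges spot fluorescence with signal to noise from triplicate slides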
[20] = small-molecule microarray binders of probe aWnt5a, primary screen, biochemical, biotinylated probe, 635/667 nm fluorescence (AID 1113); details: higher = more signal;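 note: score merges 667 nm fluorescence intensity with signal-to-noise per printed feature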

Row | SMILES | composite z-score [1] | composite z-score [2] | composite z-score [3] | composite z-score [4] | composite z-score [5] | composite z-score [6] | composite z-score [7] | z-score [8] | composite z-score [9] | composite z-score [10] | composite z-score [11] | composite z-score [12] | composite z-score [13] | composite z-score [14] | composite z-score [15] | z-score [16] | composite z-score [17] | composite z-score [18] | composite z-score [19] | composite z-score [20]
1 | C=CCN1C(=O)[C@@]2(O[C@@H](CCn3cc(CCO)nn3)[C@H]([Si](C)(C)c3ccc(OC)cc3)[C@H]2C)c2cc(NC(=O)c3ccc(OC)cc3)ccc21 | -0.0985 | 1.04 | 0.742 | -0.0895 | 1.18 | 0.0251 | 0.113 | -0.654 (inactive) | 0.402 | 0.546 | 0.283 | 0.571 | 0.493 | 1.32 | 0.988 | -3.92 | 0.415 | 0.317 | 0.33 | 0.0205
2 | [N-]=[N+]=NCc1ccccc1C[C@]1(C(=O)NCc2ccccc2)N=C(c2ccc(OCCCO)cc2)O[C@H]1c1ccccc1 | 0.52 | -0.577 | 0.224 | 0.1 | 1.01 | 1.51 | 1.28 | 0.359 (inactive) | 0.19 | -0.516 | -0.864 | -0.565 | -1.03 | 0.928 | 0.508 | -1.95 | -0.941 | 1.82 | 1.36 | 0.108
3 | CC(C)C(=C=CC[C@@H](O)c1ccc(CO)o1)CCO | -0.237 | 0.852 | 0.116 | -0.191 | 1.78 | -0.2 | -0.479 | -0.493 (inactive) | 0.9 | 0.367 | -0.171 | 0.197 | 0.39 | 1.08 | 0.185 | -0.744 | 0.0308 | -0.108 | -0.13 | -0.178
4 | C=C(COC)/C(=C/C[C@H](OC(C)=O)c1ccc(CO)o1)c1cnc2ccccc2c1 | -0.0208 | 1.55 | 1.04 | -0.0616 | 1.05 | 0.0967 | 0.131 | -1.03 (inactive) | 0.979 | 1.29 | 0.477 | 1.48 | 0.639 | 1.61 | 0.729 | -1.18 | 0.149 | 0.143 | -0.387 | -0.0445
5 | O=c1n(-c2ccccc2)c(=O)n2n1CC(COc1ccccc1)=C1[C@@H](CCc3ccccc3)OB(O)C[C@@H]12 | -0.133 | 0.814 | 1.03 | 0.0209 | 0.812 | -0.178 | -0.482 | -1.14 (inactive) | 1.02 | 0.59 | 0.235 | 0.728 | 0.488 | 0.0187 | 0.398 | -1.91 | 0.41 | 0.0534 | 0.205 | 0.0181
6 | COC(=O)C(CC#Cc1ccc2c(c1)[C@]1(C(=O)N2)[C@H](C(=O)O)[C@H]2C(=O)O[C@H](c3ccccc3)[C@H](c3ccccc3)N2[C@@H]1c1ccc(OCCO)cc1)C(=O)OC | -0.0816 | 0.245 | 0.983 | -0.0728 | 1.53 | 0.393 | 0.799 | -1.31 (inactive) | 1.15 | 0.987 | -0.199 | 0.0514 | -0.611 | 0.117 | 0.738 | -0.555 | 0.155 | 2.16 | 0.717 | -0.0229
7 | COc1ccc([Si](C)(C)[C@H]2[C@H](CC(=O)N(CCO)Cc3ccccc3)O[C@@]3(C(=O)N(Cc4ccc(N5CCOC5=O)cc4)c4ccccc43)[C@@H]2C)cc1 | -0.0595 | 0.821 | 0.361 | -0.146 | 0.614 | 0.0402 | 0.32 | -1.56 (inactive) | 0.286 | -0.137 | 0.109 | 0.276 | 0.512 | 0.6 | 0.162 | -2.94 | 0.23 | 0.228 | 0.342 | -0.0944
8 | C=CCC(OC(C)=O)[C@@H]1[C@@H](N(Cc2ccc(-c3cccc(C(F)(F)F)c3)o2)C(=O)c2ccc(-c3ccccc3)cc2)c2cc(OCCCO)ccc2N1C(=O)Cc1ccc(OC)cc1 (stereo not given in full) | 0.0236 | -0.475 | -1.16 | -0.191 | -0.0081 | 0.109 | 0.796 | -1.07 (inactive) | -0.0385 | -0.661 | -0.574 | -0.201 | -0.361 | 1.44 | -0.0271 | -0.169 | -0.236 | -1.05 | 0.897 | -0.104
9 | C=C(COC)C(=O)CC[C@@H](OC(=O)c1ccccc1-c1ccccc1C(=O)O)c1cccc(OCCO)c1 | -0.183 | 0.518 | -0.338 | -0.173 | 0.147 | -0.0386 | 0.0203 | 0.306 (inactive) | 0.552 | -0.116 | -0.837 | -0.0053 | -0.0221 | 1.19 | -1.75 | -0.54 | 0.0941 | -1.17 | -1.09 | -0.096
10 | C=CC[C@]1(C(=O)N2CCCCC2)COC(c2ccc(OCCCO)cc2)=N1 | 0.0499 | 0.452 | -0.904 | -0.0933 | -0.0697 | -0.0336 | 0.83 | 0.682 (inactive) | -0.621 | -0.217 | -1 | -1.32 | -0.358 | 1.28 | 0.0296 | -1.1 | -0.727 | -1.56 | -0.29 | -0.176
11 | COCCCNC(=O)[C@@]1(C)c2ccccc2C(=O)N(Cc2cc(F)cc(C(F)(F)F)c2)[C@H]1c1ccc(CO)cc1 | 0.584 | -1.44 | -1.22 | -0.293 | 0.938 | 0.612 | 0.862 | -0.112 (inactive) | 0.22 | -0.611 | -1.79 | -1.69 | -2.23 | -0.39 | -0.762 | 0.67 | -1.88 | -0.416 | 0.49 | -0.178
12 | COCCCN1C(=O)[C@@]2(Cc3ccccc31)c1ccccc1C(=O)N(Cc1ccccc1Cl)[C@H]2c1ccc(CO)cc1 | -0.226 | -1.07 | -0.435 | -0.0304 | -0.482 | 0.337 | 0.775 | -0.471 (inactive) | -0.129 | -0.542 | -0.406 | -0.397 | -0.685 | 1.04 | -0.199 | -0.326 | -0.222 | -0.217 | -0.12 | 0.0044
13 | COc1ccc([Si](C)(C)[C@@H]2[C@@H](CC(=O)N3CCC[C@H]3CO)O[C@]3(C(=O)N(Cc4ccc(I)cc4)c4ccccc43)[C@H]2C)cc1 | 0.0662 | 0.982 | 1.13 | 0.0152 | 0.648 | -0.0319 | 0.0052 | -1.62 (inactive) | 0.637 | 1.29 | 0.743 | 1.23 | 1.13 | 0.752 | 0.152 | -2.22 | 0.46 | 1.51 | 1.15 | -0.165
14 | CCCCC(=C=CC[C@H](O)c1cccc(OCCO)c1)CCO | -0.12 | 0.0201 | -0.498 | -0.268 | 0.674 | -0.0104 | 0.287 | -0.261 (inactive) | 0.0392 | -0.558 | -0.932 | -0.764 | -0.263 | 1.07 | -0.397 | -1.21 | -0.497 | -0.357 | -0.0182 | -0.0462
15 | O=C1O[C@@H](c2ccccc2)[C@@H](c2ccccc2)N2[C@@H](c3ccc(OCCO)cc3)[C@]3(C(=O)Nc4ccc(C#CC5(O)CCCCCC5)cc43)[C@@H](C(=O)NC[C@H](O)c3ccccc3)[C@H]12 | 0.0844 | 0.982 | 1.04 | -0.0332 | 1.37 | 0.914 | 0.864 | -0.828 (inactive) | 1.15 | 1.17 | 0.244 | 1.25 | 0.382 | 0.42 | 1.24 | -2.06 | 0.497 | 1.97 | 0.638 | -0.0877
16 | COC(=O)c1c(CC[C@@H](CO)NC(=O)Nc2ccc(OC)cc2)oc(C(=O)Cc2ccccc2)c1C(=O)OC | -0.0233 | 0.414 | 0.101 | -0.0252 | 1.36 | 0.0707 | -0.0477 | -0.487 (inactive) | 0.394 | 0.618 | 0.0445 | 0.325 | 0.353 | 0.306 | 0.316 | 0.685 | 0.239 | -0.315 | -0.464 | -0.0445
17 | C=C[C@H](OC)[C@@H](OC(=O)Nc1ccc(OC)cc1)c1ccc(OC)c(O)c1 | -0.21 | -1.8 | -0.805 | -0.373 | 0.29 | -0.387 | 0.703 | -1.48 (inactive) | -0.971 | -0.761 | -1.91 | -1.18 | -1.61 | -0.385 | -1.51 | 0.369 | -1.63 | -1.07 | -0.137 | -0.202
